Bioassay records: PubChem BioAssay, National Center for Advancing Translational Sciences (NCATS)
Cruzain inh noDet: cruzain (T. cruzi) inhibition without detergent. 200,000 tested, 2.3% active. P25779. AID 1476. Potency, µM, for inactives: max response, negative = inhibition, actives largely listed as inhibitors. purified cruzain, Z-FR-AMC fluorescence, no detergent;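 further: plate controls were enzyme without inhibitor for no effect and buffer without enzyme for full effect; nearly all actives have a fitted effect of over 40% in size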
Target sequence (P25779 123-467 limits assumed): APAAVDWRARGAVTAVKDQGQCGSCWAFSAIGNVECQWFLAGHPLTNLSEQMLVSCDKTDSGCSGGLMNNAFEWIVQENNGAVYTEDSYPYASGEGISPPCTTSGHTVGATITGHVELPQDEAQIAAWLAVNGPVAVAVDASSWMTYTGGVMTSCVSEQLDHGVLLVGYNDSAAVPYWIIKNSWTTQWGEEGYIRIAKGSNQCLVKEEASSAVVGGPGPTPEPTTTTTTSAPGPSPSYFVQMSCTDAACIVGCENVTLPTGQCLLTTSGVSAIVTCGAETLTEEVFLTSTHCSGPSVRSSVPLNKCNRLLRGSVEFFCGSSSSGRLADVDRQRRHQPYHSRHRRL
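Purified cruzain at 1.5 nM, pre-incubated 15 min with compound at room temperature in 100 mM sodium acetate pH 5.5, 5 mM DTT, 0.00005% Triton X-100. Reaction started with 2 uM Z-FR-AMC; AMC fluorescence increase over 60 s gives rate.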
Cruzain Triton: cruzain (T. cruzi) inhibition with detergent. Potency, µM, without a hit: max response, negative = inhibition, usual class: inhibitors. 200,000 tested, 0.43% active. purified cruzain, Z-FR-AMC fluorescence, 0.01% Triton;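 further: plate controls were neutral wells for no effect and buffer without enzyme for full effect; nearly all actives have a fitted effect of over 40% in size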
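Purified cruzain (1.5 nM final) was preincubated with compounds for 15 min at room temperature in 100 mM sodium acetate pH 5.5, 5 mM DTT, 0.01% Triton X-100. Reaction started with 2 uM Z-FR-AMC; AMC fluorescence change over 60 s gave activity.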
An asterisk follows results filed as active; ? = inconclusive. Shown are actives, neighbours in structure and some others; about 2.6% of the full set was active somewhere. The call rests on the fitted dose curve; in most records, active means well fitted curve in the direction sought with a large enough effect; inconclusive means small, poorly fitted or top-dose-only effect, or another doubt; inactive means no such curve, though single readings can be large; an effect the other way counts as inactive or inconclusive. Potency means the concentration at half of the fitted maximal effect.

SMILES | Cruzain inh noDet | Cruzain Triton
CCS(=O)(=O)c1ncc(N(Cc2cccc(F)c2)Cc2ccco2)c(C(=O)Nc2ccccc2Cl)n1 | 11.6% | -0.9%
CCOc1ccc(CC(=O)NC2CC(=O)N(c3ccc4c(c3)OCCO4)C2)cc1 (configuration not stated) | -6.6% | -0.3%
Cc1cc(C(=O)CN2C(=O)NC3(CCCCC3C)C2=O)c(C)n1Cc1cccs1 (configuration not stated) | 31.6µM* | -4.5%
CC1=NN(C(N)=S)C(=O)C1N=Nc1ccc(C)cc1C (configuration not stated) | ? | -17.2%
C/C(=N\NC(=O)c1ccc(CN2CCOCC2)cc1)c1cccc([N+](=O)[O-])c1 | -9.2% | 1.2%
NC(CCC(=O)NC(CCSC(CC(=O)O)C(=O)O)C(=O)NCC(=O)O)C(=O)O (configuration not stated) | -5.8% | 4.4%
COc1ccc(N=C2C(=Nc3ccc(OC)cc3)N(c3ccc(N(C)C)cc3)C(=S)N2c2ccc(OC)cc2)cc1 | 7.94µM* | -5.0%
O=C(Nc1ccc(Cl)cc1)Nc1nnc(SCc2ccc(Cl)cc2)s1 | 7.94µM* | 0.8%
Cc1ccc2c(c1)-c1c(ssc1=S)C(C)(C)N2C(=O)c1ccco1 | 15.8µM* | -16.2%
COC(=O)c1c(C)ccc2c(O)c3c(cc12)C(=O)c1c2c(cc(O)c1C3=O)[C@@]1(C)O[C@@](C)(O2)[C@@H](O)[C@H](N(C)C)[C@H]1O | 2.5% | 4.3%
O=C(Nc1cccc2cccc(NC(=O)c3ccco3)c12)c1ccco1 | 25.1µM* | -2.4%
COC(=O)c1c(NC(=O)COC(=O)c2ccc(C)s2)sc2c1CCCCC2 | -1.8% | 1.2%
Cc1ccc(OCC(=O)NC(=S)Nc2ccc3c4c(cccc24)CC3)cc1 | ? | -11.8%
NCCOC[C@H](N)C(=O)O | 2.6% | 3.0%
Cc1ccc(C(=O)Nc2ccc(-n3c(C)nc4ccccc4c3=O)cc2)cc1[N+](=O)[O-] | 21.1% | 0.9%
CCOC(=O)c1ccc(NC(=O)Nc2ccn(C)n2)cc1 | 2.8% | 4.2%
COC(=O)C1=C(C)N=c2s/c(=C/c3ccoc3)c(=O)n2C1c1ccccc1 (configuration not stated) | -6.7% | -8.5%
O=C(COC(=O)c1ccc(-c2nnc(-c3ccccc3)o2)cc1)c1ccccc1 | 7.94µM* | -1.5%
C=CCn1c(SCC(=O)N2CCCC2)nc2scc(-c3cccs3)c2c1=O | 1.7% | -0.7%
COc1ccc(/C=N/NC(=O)c2ccccc2Cl)cc1CSc1nc2ccccc2s1 | 15.8µM* | -8.3%
O=C(/C=C/c1cccc([N+](=O)[O-])c1)NC(=S)Nc1cccc(NC(=O)c2ccccc2Cl)c1 | 6.31µM* | -5.6%
O=C1CCCc2cc(S(=O)(=O)NCC3CCC(C(=O)NCc4ccc(F)cc4)CC3)ccc2N1 (configuration not stated) | -18.6% | 1.1%
CCOc1ccc(-c2cc3nc(C4CCN(C(=O)OC(C)(C)C)CC4)c(C(=O)Nc4ccc(C)cc4Cl)cn3n2)cc1 | ? | -8.7%
O=C(CSc1nc(=O)n(Cc2ccncc2)c2c1CCC2)Nc1cccc(F)c1 | 0.7% | -2.7%
COC(=O)c1ccc(C(NC(=O)OCc2ccccc2)/C(F)=C/[C@@H](C)C(=O)NCc2cccnc2)cc1 (some centres not stated) | 27.4% | -7.9%
SMILES | Cruzain inh noDet | Cruzain Triton
O=C(NCC#CCOCc1ccccc1)c1ccccc1 | 12.6µM* | 11.2µM*
CCOC(=O)c1c(-c2ccccc2)oc2ccc(NS(=O)(=O)c3ccc(C)cc3)cc12 | ? | 0.4%
Cc1ccccc1C(=O)Oc1cc(-c2ccc3c(c2)OCO3)cc(=O)c2c(C)oc(C)c12 | 20µM* | -8.8%
COC(=O)[C@@]1(Cc2ccc(F)cc2)[C@@H]2C(=CC(=O)[C@H]2CC(=O)C(=O)N(C)C)CN1C(=O)c1ccccc1 | ? | 0.9%
CC(=O)Nc1nnc(SCc2ccccc2F)s1 | 5.7% | 1.7%
CCn1nc(C)c(NC(=O)/C=C/c2ccc(OC)c(COc3ccc(Cl)cc3Br)c2)c1C | 3.5% | -2.2%
OCc1ccncc1.OCc1ccncc1.[Cl][Pt]([Cl])([Cl])[Cl] | 3.7% | 1.2%
CS(=O)(=O)N1CCC[C@@]2(CCN(c3ncccn3)C2)C1 | -0.1% | 3.0%
CCOC(=O)CSc1nc(N(C)C)nc(N(C)C#N)n1 | 20µM* | 15.8µM*
CC1Cc2ccccc2N1C(=O)CSc1nnc(-c2ccccc2)c(-c2ccccc2)n1 (configuration not stated) | 15.8µM* | -0.8%
Cc1ccc(-c2csc3nnc(SCC(=O)N4CCN(Cc5ccccc5)CC4)n23)cc1 | 20µM* | -6.3%
O=C(CSc1nc2ccccc2o1)N1c2ccccc2Sc2ccccc21 | ? | -2.4%
COc1cc(/C=N/NC(=O)COc2ccc(C)cc2)ccc1OC(=O)c1cccs1 | ? | -5.3%
COc1ccc(C(=O)NNC(=O)c2cc3cc([N+](=O)[O-])ccc3oc2=O)cc1OC | 1.1% | -1.1%
COc1ccc2c(Sc3ccccc3)c(C(=O)NCc3cc(Br)ccc3OC)[nH]c2c1 | 1.0% | -10.7%
CCCCN(CCCC)S(=O)(=O)c1ccc(NC(=O)c2c(-c3ccccc3)noc2C)cc1 | -8.7% | -7.4%
O=C(Nc1ccc(N2CCCC2)cc1)c1cccc(-c2cc3ccccc3oc2=O)c1 | 3.98µM* | -15.6%
COc1cc(NC(=O)COC(=O)CNC(=O)c2ccc(Cl)cc2)c(C)cc1[N+](=O)[O-] | 10µM* | 12.6µM*
COCCNc1oc(/C=C/c2ccc(F)cc2)nc1C#N | 20µM* | 22.4µM*
CCc1ccc(NC(=O)CSc2c(C)cnc3c2c(=O)n(C)c(=O)n3C)cc1 | -4.7% | 0.1%
Cc1ccc(-c2nc(SCC(=O)N3CCc4ccccc43)c3c(=O)n(C)c(=O)n(C)c3n2)cc1 | 5.5% | 3.4%
COc1ccc(N2CCN(C(=O)c3ccncc3)CC2)cc1 | 2.1% | 5.5%
CCc1nc2cccnc2n1-c1ccc(CC(=O)Nc2cccc(C)c2C)cc1 | -4.5% | 15.8µM*
Fc1ccccc1-c1nc(-c2ccccc2)no1 | 10.6% | -5.0%
O=S(=O)(c1ccc(-c2csc(Nc3ccc(Br)cc3)n2)cc1)N1CCCC1 | 31.6µM* | -1.9%
SMILES | Cruzain inh noDet | Cruzain Triton
CN(C)S(=O)(=O)c1cccc(N=C2NN=C(c3ccccc3)CS2)c1 | 31.6µM* | -2.6%
COc1ccc(S(=O)(=O)N=C2C=C(C)C(=O)C(C)=C2)cc1 | 12.6µM* | -2.6%
Cc1cc(C)c(NC(=O)Cn2c(=O)n(CCC(=O)NCc3ccc4c(c3)OCO4)c(=O)c3ccccc32)c(C)c1 | -3.5% | 0.6%
Cc1ccc(CNC(=O)c2ccc(Nc3nc4ccccc4n4nnnc34)cc2)cc1 | -12.3% | -0.9%
CC1=NN(C(N)=S)C(=O)C1N=Nc1c(C)cc(C)cc1C (configuration not stated) | 12.6µM* | -27.2%
C/C(=N\N=C1/NC(=O)C(C)S1)c1ccc([N+](=O)[O-])cc1 (configuration not stated) | 15.8µM* | 25.1µM*
CCOc1ccccc1C(=O)N1CCC(c2nc3ccccc3o2)CC1 | -16.8% | -2.7%
COCC(=O)Nc1nnc(Cc2ccc(OC)cc2)s1 | -2.8% | 2.4%
CN1CCc2c(cc(O)c(O)c2Cl)C(c2cccc(Cl)c2)C1 (configuration not stated) | ? | -2.0%
CSCCC(NS(=O)(=O)c1ccc2c(c1)oc(=O)n2C)C(=O)NCCc1ccc(C)cc1 (configuration not stated) | -5.6% | 0.9%
COc1cc2nc(Nc3cccc(F)c3)nc(N)c2cc1OC | -4.1% | -28.4%
CC1=C(C(=O)Nc2ccccc2)C(c2ccc(Br)cc2)n2nc(CCCO)nc2N1 (configuration not stated) | 20.3% | -1.4%
Cc1cc(C)c(Cn2c3ccccc3c3cnn(CC(=O)NCCCc4ccccc4)c(=O)c32)c(C)c1 | ? | -3.0%
Cc1c(NC(=O)c2ccc(Cl)cc2)cc(C(C)C)c(O)c1S(=O)(=O)c1ccc(Cl)cc1 | 31.6µM* | 0.1%
COc1ccc(CCN2C(=O)c3oc4ccc(F)cc4c(=O)c3C2c2ccc(C(C)(C)C)cc2)cc1 (configuration not stated) | 3.4% | -1.0%
O=C(COc1ccc(Cl)cc1)NCCc1csc(-c2ccc(C(F)(F)F)cc2)n1 | ? | -8.1%
CSc1nc(N2CCN(CCO)CC2)c2sc3nc(-c4ccco4)c4c(c3c2n1)CCC4 | -1.2% | -16.1%
